This is a sample that favours compounds with a hit; in the whole collection about 1.1% have one here.
RGS4 inh – Inhibitors of Regulator of G Protein Signaling (RGS) 4: qHTS; AID 504845, 2011; Potency, µM (doses to about 114 µM), for the others: at the highest dose activity change, negative = inhibition, most hits filed as inhibitors; Transcreener GDP fluorescence polarization, RGS4-accelerated GTP hydrolysis; Regulator of G-protein signaling 4 (Homo sapiens), P49798; hit rate 0.039% among 390,000; note: potency is the fitted concentration of half-maximal effect; % is set by controls: 0 for no effect and ±100 for the full control effect; nearly all actives have a fitted effect of over 75% in size
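MLSMR compounds (23 nl, pin-transferred) preincubated 10 min at room temperature with a 500nM (2x) first reagent, then RGS4 at 900nM (2x) plus Transcreener GDP mix added; fluorescence polarization (620/688 nm) read before and after 90 min at 30 °C.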
p53 reactivator – qHTS assay for re-activators of p53 using a Luc reporter. H1299 p53-A138V BP100-luciferase reporter, luminescence, 24 h. Potency, µM (series often up to 92.2 µM), for inactives: at the top dose activity change, positive = activation, usual class: activators. hit rate 0.063% among 320,000; note: potency is the fitted concentration of half-maximal effect; % of control where 0% means no effect; nearly all actives have a fitted effect of over 45% in size
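H1299 (p53-null), stable ts p53-A138V + BP100-Luc; 1000 cells/well, Opti-MEM/10% FBS; cpd 4 pt, 1:5; 24 h, 37 deg C, 5% CO2; detection reagent 10 min RT; luminescence.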
PTHR1 agonist – qHTS for PTHR1 Agonists: Primary Screen; HEK293 GP2 PTHR1 cells, GloSensor cAMP luminescence, 1 h; Parathyroid hormone/parathyroid hormone-related peptide receptor (Homo sapiens), Q03431; AID 743266, 2014; Potency, µM (top dose mostly 115 µM), inactives show top-dose activation, actives largely listed as activators; hit rate 0.075% among 410,000; note: potency is the fitted concentration of half-maximal effect; nearly all actives have a fitted effect of over 55% in size
Target sequence (Q03431 whole entry, looked up): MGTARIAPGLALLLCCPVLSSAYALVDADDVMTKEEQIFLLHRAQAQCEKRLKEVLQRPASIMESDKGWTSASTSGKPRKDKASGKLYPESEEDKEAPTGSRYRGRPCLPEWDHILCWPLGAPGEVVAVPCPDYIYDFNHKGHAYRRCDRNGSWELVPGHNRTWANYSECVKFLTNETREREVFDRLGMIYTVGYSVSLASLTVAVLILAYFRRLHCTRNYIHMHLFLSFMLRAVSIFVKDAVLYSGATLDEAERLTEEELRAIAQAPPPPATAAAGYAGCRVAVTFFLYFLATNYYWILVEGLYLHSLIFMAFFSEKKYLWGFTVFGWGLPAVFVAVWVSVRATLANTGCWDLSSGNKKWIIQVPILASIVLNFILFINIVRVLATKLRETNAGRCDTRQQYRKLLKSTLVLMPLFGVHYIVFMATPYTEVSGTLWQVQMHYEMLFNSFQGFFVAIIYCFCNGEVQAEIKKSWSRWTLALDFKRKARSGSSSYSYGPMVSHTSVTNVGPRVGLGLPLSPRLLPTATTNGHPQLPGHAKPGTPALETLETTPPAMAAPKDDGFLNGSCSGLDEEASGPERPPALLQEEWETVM
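HEK-293-derived GP2 cells expressing PTHR1 and a GloSensor cAMP reporter, 3,000/well, plated overnight, given luciferin plus IBMX (each 0.5 mM as added) for 1 h at 37 °C, then compound for 1 h at 37 °C. Luminescence was read after 15 min at room temperature.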
BRCA1 expr up – qHTS Assay to Identify Small Molecule Activators of BRCA1 Expression. MCF7-BRCA1-FFLuc reporter, luminescence, 48 h; response scale: scaled: vehicle 0%, 10 µM genistein 100%. Potency, µM (titrated, usually from 46.1 µM), for inactives: at the highest dose activation, usual class: activators. hit rate 1.1% among 380,000. AID 624202, 2012; note: potency is the fitted concentration of half-maximal effect; nearly all actives have a fitted effect of over 80% in size
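MCF7-BRCA1-FFLuc cells, 2000/well in phenol-red-free MEM, attached 2 h then treated 48 h at 37 C. Luciferase luminescence read 15 min after reagent; normalized to genistein maximum activation (10microM) and DMSO, concentration-response fitted.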
LDHA inh – qHTS assay for inhibitors of human lactate dehydrogenase. L-lactate dehydrogenase A chain (Homo sapiens), P00338. purified LDHA, NADH/diaphorase-resazurin fluorescence; active compounds read low. activity change, % (values are at about 110 or 230 µM). hit rate 0.15% among 480,000; in the data active = activity change below about -30%; inconclusive = mostly about -25% to -30%;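 note: plate controls were DMSO wells for no effect and wells without enzyme for full effect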
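Enzyme activity of human lactate dehydrogenase 5 (2 nM; 0.06 mM NADH, 0.2 mM pyruvate, 5 min, RT) is measured via a resazurin/diaphorase fluorescence readout of residual NADH.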
An asterisk follows results filed as active; i = inactive; ? = inconclusive; nt = no result given; ! = not active in a repeat; [ ] = dose if it differs, or a comment. Unless noted, calls come from the whole dose curve; as a rule, active = well fitted curve in the direction sought with a large enough effect; inconclusive = small, poorly fitted or top-dose-only effect, or another doubt; inactive = no such curve, though single readings can be large; an effect the other way counts as inactive or inconclusive.

SMILES	RGS4 inh	p53 reactivator	PTHR1 agonist	BRCA1 expr up	LDHA inh
CC(C)n1nnnc1SCC(=O)N1N=C(c2cccs2)CC1c1cccs1 (configuration not stated)	-2%	?	-11%	13µM*	-3
CN1/C(=C\C=C2/SC(=S)NC2=O)C(C)(C)c2ccccc21	?	-1%	-94%	-46%	-2
CCC(=O)Nc1ccc2oc(-c3cccnc3)nc2c1	-4%	19%	i	10µM*	3
O=C(Cc1ccc(F)cc1)c1ccc(O)cc1O	14%	?	-16%[57.5 µM]	13µM*	-3
S=c1sc2c(s1)SC1CC=CC1S2 (configuration not stated)	nt	nt	nt	nt	5
N#C/C(=C(/O)CN1CCN(c2ccccc2F)CC1)c1nc(-c2ccc(Cl)cc2)cs1	19%	-2%	-46%[57.5 µM]	-25%	-11
Cc1cccc(C)c1OCc1cc(C(=O)N2CCC(C3CCCCC3)C2)no1 (configuration not stated)	6%	nt	-3%	13µM*	-1
O=C(NC1CCCCCC1)c1cc2ccccc2oc1=O	-9%	?	-40%	66%	-3
O=C(OCC(=O)N(Cc1ccccc1)Cc1ccccc1)c1ccc2ccccc2n1	nt	nt	nt	nt	-37*
Nc1ccc(Oc2cc(N)cc(Oc3ccccc3)c2)cc1	8%	8%	i	7.1µM*	1
N#CCCCc1cn(-c2nc3ccccc3s2)nn1	nt	nt	-42%	10µM*	-1
Cn1c(-c2ccc(F)cc2)cc2onc(-c3c(F)cccc3Cl)c2c1=O	-8%	?	-44%	2µM*	-2
COc1cc(NC(=O)CCS(=O)(=O)c2ccc3c(c2)n(C)c(=O)c(=O)n3C)cc(OC)c1	7%	nt	22µM*!	-3%	-6
Cc1cc(NC(=O)c2cc(C)on2)no1	16%	2%	-11%[57.5 µM]	19%	3
O=C(Cn1cc(C(=O)C2CC2)c2ccccc21)NCc1ccccc1	-2%	?	-15%[57.5 µM]	13µM*	-8
COc1cc(/C=C(/C#N)C(=O)OC(C)C)cc(Cl)c1OC	nt	nt	nt	nt	11
Cc1ccc(Cn2ccc(=O)c(OCc3ccccc3)c2C)cc1	-7%	11%	i	11µM*	0
O=C1CC(=O)N(Cc2ccco2)C(=S)N1	?	0%	i	-19%	-36*
Cc1ccc(O)c(CNc2ccccn2)c1	-10%	65%	i	16µM*	-3
CCOC(=O)c1sc(-c2ccc(F)cc2)cc1N	13%	14%	-9%[57.5 µM]	11µM*	-9
Cc1ccc(N2CCN(C(=O)CCNS(=O)(=O)c3ccc4[nH]c(=O)ccc4c3)CC2)c(C)c1	nt	nt	nt	nt	6
CCOc1ccc2nc(S(=O)(=O)NC(=O)C3(C)CCN3C(=O)c3c(C)noc3C)sc2c1 (configuration not stated)	nt	nt	i	7%	-15
CCCN1C(C(C)=O)=C(OC(=O)CC)c2ccccc2S1(=O)=O	nt	nt	nt	nt	10
CCN1C(=O)CC(N2CCN(c3ccc(C(=O)c4ccccc4)cc3)CC2)C1=O (configuration not stated)	34%	nt	-12%	11µM*	-7
COc1ccc(C(=O)NC(=O)Nc2ncccc2C)cc1	28%	?	-10%[57.5 µM]	2.8µM*	-3
SMILES	RGS4 inh	p53 reactivator	PTHR1 agonist	BRCA1 expr up	LDHA inh
CCCCC(=O)N/N=C/c1ccc(-c2ccc([N+](=O)[O-])cc2)o1	9%	-1%	-48%	0%	-14
COc1ccc(C2CC2C(=O)c2ccccn2)cc1 (configuration not stated)	25%	?	-5%	8.9µM*	1
COc1ccc(C(=O)NC(=S)NC(C)(C)C)cc1Br	?	22%	-14%[57.5 µM]	11µM*	7
CCOc1ccc2nc(NC(=O)CCC(=O)c3cccs3)sc2c1	-3%	?	-9%[57.5 µM]	1.8µM*	-2
C/C(=C\c1ccc(F)cc1)C1Nc2cccc3cccc(c23)N1	nt	nt	nt	nt	3
CS(=O)(=O)c1ccc(C(=O)CSc2ccc(F)cc2)cc1	nt	nt	nt	nt	-2
CC(OC(=O)c1ccc([N+](=O)[O-])o1)C(=O)Nc1nc(-c2ccc(F)c(F)c2)cs1 (configuration not stated)	-38%	?	-54%	13µM*	5
C[n+]1cnn2c1SCC1(COC1)C2	-4%	23%	-12%[57.5 µM]	9%	-58*
C/C(=N/OC(=O)c1ccc(-c2cc(Cl)ccc2Cl)o1)c1ccccc1	nt	nt	nt	nt	-19
COc1cc(-c2nc(-c3ccccn3)no2)cc(OC)c1OC	24%	9%	i	7.9µM*	1
Cc1ccccc1N1CCN(Cc2c[nH]c3ccccc23)CC1	-27%	-1%	4µM*	10%	-5
COC(=O)C1C(=O)CC(C)(O)C(C(=O)OC)C1c1ccc(OC)cc1 (configuration not stated)	nt	nt	nt	nt	0
CC1CCCN(C(=O)CNC(=O)c2sc3ccccc3c2Cl)C1 (configuration not stated)	-7%	23%	-28%	?	1
O=C(c1ccco1)N1CCN(C(=O)c2ccc(-c3ccccc3Cl)o2)CC1	8%	?	-22%	8.9µM*	-13
COc1cc(OC)cc(OC(C)C(=O)Nc2cc(Cl)ccc2C)c1 (configuration not stated)	nt	nt	nt	nt	11
O=C(O)c1ccc(Nc2nc3c(s2)CCCC3)cc1	-6%	-10%	-33%	?	-5
CCn1c(SCC(=O)OC(C)C)nnc1-c1ccccc1	-17%	0%	i	-16%	-6
CSc1ccccc1OCc1cc(C(=O)N2CCSCC2)no1	2%	-20%	-35%	4.5µM*	-3
Cc1cc(Cl)ccc1S(=O)(=O)NCCCC(=O)O	nt	nt	nt	nt	-2
Cc1cc(Cl)ccc1OCC(=O)N1CCCCC1	-3%[11.4 µM]	?	i	11µM*	-6
COc1cc(/C=C/C(=O)c2ccc(C(=O)O)s2)cc(OC)c1	nt	nt	nt	nt	-12
CC(=O)Nc1nc(COc2ccccc2)cs1	-16%	?	-30%	10µM*	-5
CCOc1ccc2c(c1)c(N=Nc1cccc(C(=O)O)c1)c(O)n2C	7%	?	-22%	10µM*	-1
O=C(Nc1nc(-c2ccc3ccccc3c2)cs1)C1CCN(S(=O)(=O)c2cccs2)CC1	-16%	5%	-44%	-43%	-30*
CCSc1nn2c(=O)c3ccccc3nc2s1	1%	?	-17%[57.5 µM]	2.5µM*	-4
COC(=O)CSc1nc2cc(OC)ccc2cc1C#N	-39%	nt	-9%	?	-3
O=C(Nc1ccc(-c2csc(-c3ccccc3)n2)cc1)c1ccccc1Cl	-10%	-3%	?	-64%	-3

Screens deposited in PubChem by National Center for Advancing Translational Sciences (NCATS).
